Screens (PubChem)
NS1 function inh – qHTS Assay for Inhibitors of Influenza NS1 Protein Function. Potency, µM (titrated, usually from 46.1 µM), for the others: at the highest dose activity, positive = more growth. 270,000 compounds, 0.4% hits; calls by dose curve; further: potency means the concentration at half of the fitted maximal effect; actives are rising curves; nearly all actives have a fitted effect of over 50% in size
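A cell-based growth assay was used: compounds that relieve NS1-induced slow growth of budding yeast raise OD600. Assay medium was yeast nitrogen base with ammonium sulphate and -URA supplement, pH 6.0, with 2% galactose.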
Pf growth 96h – Primary qHTS for delayed death inhibitors of the malarial parasite plastid, 96 hour incubation | 320,000 compounds, 6.9% hits | P. falciparum luciferase reporter growth, 96 h | Potency, µM (highest dose often 28.7 µM), for the others: top-dose activity change, negative = inhibition, hits mostly inhibitors | AID 504834, 2011; further: potency means the concentration at half of the fitted maximal effect; on the % scale 0 is the no-effect control and ±100 the full control effect
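Plates of compound plus infected erythrocytes (2% hematocrit, 0.05% parasitemia final) incubate 96 hours, 37 C, 5% CO2. Detection reagent added; reduced luminescence from the parasites' luciferase reporter flags inhibition.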
Shiga toxin inh – A qHTS for Small Molecule Inhibitors of Shiga Toxin; Vero cells, Shiga toxin protein synthesis inhibition reporter; inhibition, % at 38.7 µM; 290,000 compounds, 9.2% hits; AID 2315, 2010; in the data active means inhibition mostly above about 28%, no sharp cut-off; inactive means mostly below about 43%; further: 0% is about no effect
Pf growth 48h – Primary qHTS for delayed death inhibitors of the malarial parasite plastid, 48 hour incubation; Potency, µM (titrated, usually from 28.7 µM), for the others: at the highest dose activity change, negative = inhibition, actives largely listed as inhibitors; P. falciparum luciferase growth in erythrocytes, 48 h; 310,000 compounds, 5.9% hits; further: potency means the concentration at half of the fitted maximal effect; on the % scale 0 is the no-effect control and ±100 the full control effect
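Luciferase-expressing P. falciparum in infected erythrocytes (2% hematocrit, 0.1% parasitemia final) in RPMI 1640/0.5% Albumax were exposed to compound for 48 hours at 37 C, 5% CO2; growth read as luminescence.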
CHX counter – Cycloheximide Counterscreen for Small Molecule Inhibitors of Shiga Toxin | cell reporter, cycloheximide protein synthesis inhibition counterscreen | max response, % | 300,000 compounds, 12% hits; in the data active means max response mostly above about 13%, no sharp cut-off; inactive means mostly below about 14%; further: read at 38.3 µM for the half of the compounds with a filed dose; 0% is about no effect
FBPA Giardia inh – qHTS Assay for Inhibitors of Fructose-1,6-bisphosphate Aldolase from Giardia Lamblia. 290,000 compounds, 0.71% hits. purified Giardia FBPA. AID 2451, 2010. Potency, µM (series often up to 59.6 µM), for inactives: top-dose activity, negative = inhibition, most hits filed as inhibitors. A8B2U2; further: potency means the concentration at half of the fitted maximal effect; on the % scale 0 is the no-effect control and ±100 the full control effect; nearly all actives have a fitted effect of over 55% in size
Target sequence (A8B2U2 whole entry, looked up): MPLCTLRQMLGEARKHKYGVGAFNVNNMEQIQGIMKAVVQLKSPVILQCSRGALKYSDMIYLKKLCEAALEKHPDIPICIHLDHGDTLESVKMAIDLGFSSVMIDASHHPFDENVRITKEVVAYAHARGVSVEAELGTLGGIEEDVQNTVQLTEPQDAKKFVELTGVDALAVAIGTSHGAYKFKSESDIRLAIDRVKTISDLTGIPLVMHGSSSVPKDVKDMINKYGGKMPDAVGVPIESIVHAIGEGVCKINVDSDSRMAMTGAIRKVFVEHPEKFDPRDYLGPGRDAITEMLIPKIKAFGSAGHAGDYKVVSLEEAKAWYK
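40 nM FBPA preincubated 10 min at RT with compound (up to 57.5 uM final), then substrate plus GAPDH/TPI/NAD/arsenate coupling and diaphorase/resazurin added. Fluorescence read after 20 min at RT, 525/598 nm.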
NS1 inh valid – Assay for Inhibitors of Influenza NS1 Protein Function: Hit Validation; shares compounds with NS1 function inh; activity change, negative = inhibition, % at 32.9 µM; influenza NS1 function cell assay, 15-point titration; 1,400 tested, under 10 active; calls by dose curve; further: 0% is about no effect
Flu PR8 replic – Assay for Inhibitors of Influenza NS1 Protein Function: Influenza virus replication assay in MDCK cells infected with virus A/PR/8/34. 95 compounds, 30% hits. MDCK infected influenza A/PR/8/34, virus titer TCID50; stronger effect = lower value. virus titer (log TCID50), log10 TCID50 at 5 µM. shares compounds with NS1 function inh; call rule not given here
An asterisk follows results filed as active; ? = inconclusive; . = not tested or not shown; [ ] = another dose, or the depositor's remark. In the library only some 21% were active in any assay of this set; here they are far more common. Unless noted, the call rests on the fitted dose curve; in most records, active means well fitted curve in the direction sought with a large enough effect; inconclusive means small, poorly fitted or top-dose-only effect, or another doubt; inactive means no such curve, though single readings can be large; an effect the other way counts as inactive or inconclusive.

SMILES | NS1 function inh | Pf growth 96h | Shiga toxin inh | Pf growth 48h | CHX counter | FBPA Giardia inh | NS1 inh valid | others
CSc1ccc(/C=C(/NC(=O)c2ccc(C)cc2)C(=O)Nc2cccc(F)c2)cc1 | 9% | 63% | -12 | 17% | 11 | 2% | .
COC(CNC(=O)c1ccc(Cn2c(=S)[nH]c3cc4c(cc3c2=O)OCO4)cc1)OC | 6.3µM* | ? | -20 | ? | 7 | 4% | 16
COc1ccc(C(=O)N/C(=C/c2cccc3ccccc23)C(=O)NCCc2c[nH]c3ccccc23)cc1OC | 11µM* | ? | 11 | ? | -5 | -4% | ?
CCCCCC(C)NC(=S)NC(=O)c1cc(S(=O)(=O)N2CCOCC2)ccc1C (stereo unspecified) | 20µM* | 12µM* | -7 | ? | -3 | -11% | -37
O=C(NCc1cccnc1)C1CCCN(S(=O)(=O)c2ccccc2)C1 (stereo unspecified) | 1.6µM* | . | -4 | 15% | -2 | 7% | 2
CCc1c(C)c2ccc(OCC(=O)NCC3CCC(C(=O)O)CC3)cc2oc1=O (stereo unspecified) | 18% | 37% | -6 | 3% | -5 | 16% | .
O=C(c1oc(=O)c2ccccc2c1-c1ccccc1)N1CCN(C2CCCCC2)CC1 | -4% | 15% | -5 | . | -5 | 4% | .
CC(=O)c1cc(-c2ccc(F)cc2)n(CCC(=O)Nc2cc(C)[nH]n2)c1C | -3% | 14% | 11 | -25% | -5 | 2% | .
Cc1ccc(S(=O)(=O)NCC2CCC(C(=O)NCCCN3CCCC3=O)CC2)cc1 (stereo unspecified) | 7% | -7% | -5 | 0% | -9 | . | .
Cc1ccc(NC(=O)C(=O)NN)cc1 | -2% | 9% | -3 | 35% | -1 | -6% | .
O=C(CSc1nnc(-c2ccncc2)o1)Nc1ccccc1Cl | -7% | 31% | 4 | 126% | 10 | 1% | .
CCCn1c(CCNc2nc(-c3ccc(Cl)c([N+](=O)[O-])c3)cs2)nc2cc(Cl)c(Cl)cc21 | 8.9µM* | 34% | 4 | 2% | 4 | ? | 37 | Flu PR8 replic=8
C[C@]1(O)CC[C@H]2[C@@H]3[C@@H](O)CC4=CC(=O)CC[C@@]4(C)[C@H]3CC[C@]21C | -1% | . | . | . | . | . | .
CCC(C)C(NC(=O)c1ccccc1NC(=O)c1ccco1)C(=O)NC1CCCCC1 (stereo unspecified) | 4.5µM* | 310% | 13 | 9.3µM* | -4 | -2% | 1
CCOC(=O)C1=C(CSc2nc3c(cc2C#N)CN(C)CC3)OC(N)=C(C#N)C1c1ccc(F)cc1 (stereo unspecified) | 10µM* | ? | 14 | . | -2 | ? | 29
Cc1nn(C)c(C)c1S(=O)(=O)N1CCCC(C(=O)NCCc2ccc(Cl)cc2)C1 (stereo unspecified) | -6% | ? | -3 | -7% | 2 | 0% | .
Cc1oc(-c2ccccc2F)nc1CS(=O)CC(=O)NCc1cccs1 (stereo unspecified) | 11µM* | 1% | -8 | . | -6 | 6% | 30
Cc1ccc(-n2nc3c(c2NC(=O)/C=C\c2ccc4c(c2)OCO4)CSC3)cc1 | 16µM* | 13µM* | -14 | -22% | -4 | -3% | -16
C[C@H]1c2cccc(O)c2C(O)=C2C(=O)[C@]3(O)C(O)=C(C(N)=O)C(=O)C(N(C)C)[C@@H]3[C@@H](O)C21 (stereo partly specified) | 7.1µM* | . | . | . | . | ? | -11
N#Cc1c(NC(=O)c2ccc(-c3ccccc3[N+](=O)[O-])o2)sc2c1CCCC2 | ? | 0% | -1 | 43% | 1 | -14% | -17
Cc1ccc(NC(=O)CSc2nc(N)cc(N)n2)cc1S(=O)(=O)N1CCOCC1 | 3% | ? | -3 | -6% | -1 | -1% | .
C=CC[C@](C)(O)c1ccccc1 | . | . | . | . | . | -1% | .
Cc1onc(-c2ccccc2)c1C(=O)Nc1ccc(S(=O)(=O)N2CCCCC2)cc1 | -9% | ? | -16 | ? | -7 | -8% | .
COc1ccc(-c2nn(-c3ccccc3)cc2/C=N/NC(=O)c2cccc(S(=O)(=O)Nc3ccccc3OC)c2)cc1 | 10µM* | 2.3µM* | -6 | 3.3µM* | 17 | 5% | 5
COc1ccc(-n2c(SCC(=O)Nc3ccc(C)cc3)nc(O)c(Cc3ccccc3)c2=O)cc1 | 17% | ? | -10 | 1% | -1 | 25% | .
SMILES | NS1 function inh | Pf growth 96h | Shiga toxin inh | Pf growth 48h | CHX counter | FBPA Giardia inh | NS1 inh valid | others
CC1CCCCN1CCCOC(=O)c1ccccc1 (stereo unspecified) | . | -4% | . | -13% | . | . | .
Cc1cc(=O)[nH]c(N/N=C/c2c(O)n(-c3ccccc3)c(=O)c3ccccc23)n1 | 10µM* | -21% | 15 | -25% | 6 | -29% | -2
CC(=O)O[C@@H]1CC2C(C)(C)C(=O)C=C[C@]2(C)C2CC[C@]3(C)C(=CC[C@H]3C3CO[C@@H](C(C)(C)O)[C@H](O)C3)[C@@]21C (stereo partly specified) | . | . | . | . | . | 1% | .
CC(=O)c1cccc(S(=O)(=O)N2CCN(c3nc4cc(C)cc(C)c4cc3C#N)CC2)c1 | 10µM* | -24% | -13 | ? | -7 | 0% | 0
NC(=S)N/N=C/c1ccccc1OCCSc1ccc(Cl)cc1 | 10µM* | ? | 13 | ? | 5 | -2% | ?
O=C(/C=C/c1ccc(O)cc1)c1ccccc1O | . | . | . | . | . | -4% | .
NC(=O)C1CCN(C(=O)CCC(=O)c2ccc(F)cc2)CC1 | -2% | 21% | -1 | 6% | 7 | 3% | .
O=C1CNC(=S)N1CCc1ccc(O)c(O)c1 | ? | -27% | 9 | ? | 10 | ? | 29
Nc1nccs1 | . | ? | . | ? | . | 0% | .
O=C1c2ccccc2C(=O)N1c1nc2nccc(-c3ccccc3)n2n1 | ? | . | -9 | 30% | -4 | -5% | 8
Cc1oc(-c2ccccc2)cc1C(=O)Nc1ccc2ccccc2c1 | -2% | 54% | 48 | 65% | 14 | . | .
c1ccc(-c2noc(-c3ccc4ccccc4c3)n2)nc1 | -2% | . | -15 | -95% | -4 | 1% | .
